The subject of experiment [1] is C33A. Put plainly: Primary qHTS to identify gynecologic anti-cancer compounds using libraries of approved drugs and bioactive compounds (AID 1345084). Note: nearly all actives have a fitted effect of over 55% in size. Particulars: Gynecologic cancer cell panel viability, ATPlite luminescence, 48 h; series mostly up to 57.5 µM. The method in brief: (§1)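 Cytotoxicity screen measuring ATP content by luciferase luminescence. Each compound is applied at five concentrations for 48 h at 37 C with 5% CO2.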
On the technique in general: In qHTS, concentration-response curves come from the screen itself.

In experiment [2] the test system is CASKI. The description is as above. Particulars: Gynecologic cancer cell panel viability, ATPlite luminescence, 48 h; series mostly up to 57.5 µM. A digest of the protocol:
as §1

For experiment [3], the system named is HeLa. Described as above. Particulars: Gynecologic cancer cell panel viability, ATPlite luminescence, 48 h; series mostly up to 57.5 µM. The method in brief:
as §1
Background: ATP-based viability assays read luminescence as a measure of living cells.

In experiment [4] the test system is Hek293T. Described as above. Particulars: Gynecologic cancer cell panel viability, ATPlite luminescence, 48 h, control line for the selectivity index; series mostly up to 57.5 µM. The method in brief: as §1
The subject of experiment [5] is JEG-3. Described as above. As to conditions: Gynecologic cancer cell panel viability, ATPlite luminescence, 48 h; series mostly up to 57.5 µM. A digest of the protocol: as §1
The test system of experiment [6] is PA-1. Described as above. Particulars: Gynecologic cancer cell panel viability, ATPlite luminescence, 48 h; series mostly up to 57.5 µM. A digest of the protocol: as §1
The subject of experiment [7] is Tov-21-G. The experiment is described as above. Particulars: Gynecologic cancer cell panel viability, ATPlite luminescence, 48 h; series mostly up to 57.5 µM. The method in brief:
as §1

Experiment [8] deals with Tov112D. The experiment is described as above. Particulars: Gynecologic cancer cell panel viability, ATPlite luminescence, 48 h; series mostly up to 57.5 µM. A digest of the protocol: as §1
In experiment [9] the test system is OV90. Described as above. As to conditions: Gynecologic cancer cell panel viability, ATPlite luminescence, 48 h; series mostly up to 57.5 µM. The method in brief:
as §1

Experiment [10] has as its system SKOV3. The description is as above. As to conditions: Gynecologic cancer cell panel viability, ATPlite luminescence, 48 h; series mostly up to 57.5 µM. A digest of the protocol:
as §1

The test system of experiment [11] is CAOV3. Described as above. As to conditions: Gynecologic cancer cell panel viability, ATPlite luminescence, 48 h; series mostly up to 57.5 µM. The method in brief: as §1
Experiment [12] relates to Es-2. Described as above. As to conditions: Gynecologic cancer cell panel viability, ATPlite luminescence, 48 h; series mostly up to 57.5 µM. A digest of the protocol: as §1
Experiment [13] in a line: qHTS assay to identify inhibitors of the type 1 interferon - major histocompatibility complex class I in skeletal muscle: Counter screen cell viability and HiBit confirmation (AID 1347412). Note: nearly all actives have a fitted effect of over 60% in size. Particulars: iHSKM muscle cells + IFN-b, HiBiT or CellTiter-Glo, 24 h. A digest of the protocol:
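Human myoblast knock-in line, 4.0 ng/ml IFN-beta stimulation, 24 h compound treatment. Endpoints: HiBiT lytic luminescence (HLA-B level) and CellTiter Glo (ATP). Dosing 12 concentrations, 3-fold steps, 46 uM highest final.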

Structures are written as SMILES. Records with an inconclusive call do not appear. Values without a mark were called inactive. The source made the active and inactive calls. Calls come from the whole dose curve; as a rule, active = well fitted curve in the direction sought with a large enough effect; inconclusive = small, poorly fitted or top-dose-only effect, or another doubt; inactive = no such curve, though single readings can be large; an effect the other way counts as inactive or inconclusive.
% is set by controls: 0 for no effect and ±100 for the full control effect; potency is the fitted concentration of half-maximal effect.

For `N=c1nc2n(cc1F)C1OC(CO)C(O)C1O2` (stereo not drawn), the Potency entry in [1], in [2], in [3], in experiment [4], in [5] and in experiment [7] was “inactive” throughout. In addition, the results for the Potency in experiment [6] and in experiment [8] were 0.891 µM (active) and 1.41 µM (active), respectively.
For `COc1cc2nc(N3CCCC3)nc(NCCCCCN3CCCC3)c2cc1OC`, the Potency in [1] is 15.8 µM (active); in experiment [3] it was 25.1 µM (active); in [4], 15.8 µM (active); in experiment [9], 25.1 µM (active); in [6], 6.31 µM (active); in experiment [10], 12.6 µM (active).
As to `CC1(CCOC2OC(CO)C(O)C(O)C2O)CCC23OC2(C1)C(O)CC1C(C)(C(=O)O)CCCC13C` (stereo not drawn), the Potency entry in experiment [11], in experiment [2], in [12], in [3], in experiment [4] and in [5] was “inactive” each time. Moreover, the Potency result in experiment [9], in experiment [10], in experiment [7] and in experiment [8] was “inactive” each time.
Consider `Cc1nc(Nc2n[nH]c3c2CN(C(=O)NC(CN(C)C)c2ccccc2)C3(C)C)c2sccc2n1` (stereo not drawn), for which the Potency in experiment [11] is 1.41 µM (active); in [2], 3.98 µM (active); in experiment [12], 7.94 µM (active); in experiment [3] it was 10 µM (active); in [4] it was 7.94 µM (active); in experiment [9] it was 3.16 µM (active). Besides, the values for the Potency in experiment [6] and in [8] were 0.316 µM (active) and 6.31 µM (active), respectively.
On to `CC(C)c1cc(CNc2nc(Nc3cc(C4CC4)[nH]n3)cc(N3CCN(C)CC3)n2)on1`, for which the Potency in [11] is 0.282 µM (active); in [2], 2.82 µM (active); in experiment [12], 7.94 µM (active); in [3] it was 0.251 µM (active); in [4], 2 µM (active); in [9], 3.16 µM (active). Moreover, the Potency in experiment [6] was 0.398 µM (active); in experiment [10] it was 1 µM (active); in [8], 5.01 µM (active); in experiment [13] (HiBiT), 1.98 µM (active). Besides, the activity change, negative = inhibition in experiment [13] (Viability, at 45.9 µM (top of the series)) is 6.65%.
On to `CC1=C(C(=O)O[C@@H]2O[C@H](COC3OCC(O)C(O)C3O)[C@@H](O)[C@H](O)[C@H]2O)C(C)(C)CCC1` (stereo partly drawn), for which the Potency entry in experiment [11], in experiment [2], in experiment [12], in experiment [3], in experiment [4] and in experiment [5] was “inactive” each time. Further, the Potency result in experiment [9], in [6], in experiment [10], in experiment [7] and in experiment [8] was “inactive” throughout.
With `CC[C@]1(O)CC2CN(CCc3c([nH]c4ccccc34)[C@@](C(=O)OC)(c3cc4c(cc3OC)N(C=O)[C@H]3[C@@](O)(C(=O)OC)[C@H](OC(C)=O)[C@]5(CC)C=CCN6CC[C@]43[C@@H]65)C2)C1` (stereo partly drawn), the Potency entry in experiment [11] is “inactive”. Further, the Potency in experiment [2] is 0.0891 µM (active); in experiment [12], 0.447 µM (active); in experiment [3] it was 0.282 µM (active); in experiment [9] it was 1.78 µM (active); in [6], 0.126 µM (active); in [7] it was 0.126 µM (active). For the same molecule, in [8], the Potency was 0.158 µM (active).
Take `O=C(c1ccccc1)c1ccc2nc(NC(=O)c3csc(C4CCN(c5ncnc6ccsc56)CC4)n3)[nH]c2c1`: the Potency is 15.8 µM (active) in [1], 8.91 µM (active) in experiment [4], 17.8 µM (active) in experiment [9] and 12.6 µM (active) in experiment [8]. The Potency result in experiment [5] is “inactive”.
`O=C1N=C(N2CCOCC2)CN1c1ccc(Cl)cc1`: the Potency result in experiment [11], in experiment [2], in [12], in [3], in [4] and in experiment [5] was “inactive” each time. In addition, the Potency result in experiment [9], in [6], in [10], in [7] and in experiment [8] was “inactive” throughout.
In the case of `CC(C)c1cc(C(=O)N2CC[C@H](NC(=O)C3CC3)C2)n[nH]1`, the Potency entry in [11], in [2], in [12], in experiment [3], in [4] and in [5] was “inactive” in each case. The Potency result in experiment [9], in experiment [6], in experiment [10], in experiment [7] and in experiment [8] was “inactive” each time.
In the case of `C[C@@H]1CCC2C(C)(C)[C@H](O)CC[C@]2(C)[C@@]12Cc1c(O)cc3c(c1O2)CNC3=O` (stereo partly drawn), the Potency result in experiment [11] was “inactive”.
Consider `CC(C)Oc1ccc(C(=O)NC(CNC(=O)CN(C)C)Cc2ccc(-c3cn4cccc(C(C)O)c4n3)cc2)cc1Cl` (stereo not drawn), for which the Potency result in [1], in experiment [5], in experiment [9] and in experiment [10] was “inactive” each time. For the same molecule, the Potency is 0.251 µM (active) in experiment [3], 0.316 µM (active) in [6] and 0.316 µM (active) in [8].
On to `O=C(c1cn(Cc2cncn2Cc2ccc(Br)cc2)cc1-c1cccc2ccccc12)N1CCOCC1`, for which the Potency entry in experiment [1], in experiment [12] and in [8] was “inactive” throughout. For the same molecule, the Potency in experiment [10] was 17.8 µM (active).
Turning to `CCOc1cc(N2CCC(O)CC2)ccc1Nc1ncc2c(n1)N(C1CCCC1)CCC(=O)N2C`, the Potency entry in [1], in [5] and in experiment [8] was “inactive” throughout. The Potency in experiment [10] is 8.91 µM (active).
In the case of `CN1c2ccccc2C(=O)N2CCC3c4ccccc4NC3C21` (stereo not drawn), the Potency result in experiment [1] and in [9] was “inactive” throughout. Also, the Potency in experiment [4] was 5.62 µM (active); in [5], 3.98 µM (active); in experiment [6], 4.47 µM (active); in experiment [7] it was 6.31 µM (active); in [8], 1.78 µM (active).
As for `COc1cc2nc(N3CCC(N4CCCCC4)CC3)nc(NC3CCCCCC3)c2cc1OC`, the values for the Potency in experiment [1], in experiment [9] and in experiment [10] were 25.1 µM (active), 22.4 µM (active) and 22.4 µM (active), respectively.
Turning to `O=C(NCc1ccc(S(=O)(=O)c2cc(F)cc(F)c2)cc1)c1ccc2nccn2c1`, the Potency in experiment [11] was 0.316 µM (active).
As to `CC[C@H](C)[C@H](NC(=O)[C@H]([C@@H](C)CC)N(C)C(C)=O)C(=O)N[C@H](C(=O)N[C@@H](CC(C)C)C(=O)[C@@]1(C)CO1)[C@@H](C)O`, the Potency in experiment [1], in [3] and in [8] was 0.1 µM (active) each time. Further, the Potency result in experiment [5] was “inactive”.
Take `COc1ccc(C(=O)Nc2ncc(-c3ccc(C(=O)O)cc3)s2)cc1`: the Potency in [11] is 6.31 µM (active); in experiment [2], 17.8 µM (active); in experiment [12], 31.6 µM (active); in experiment [3] it was 7.08 µM (active); in [5], 15.8 µM (active); in [9], 10 µM (active). In addition, the Potency in experiment [7] and in [8] was 14.1 µM (active) throughout.

The values are drawn from PubChem BioAssay (NCATS).
